Inconclusive results are not listed. Active and inactive are the calls of the source. Calls follow the shape of the dose curve; as a rule, active = well fitted cell-killing curve with a large enough effect in the repeat runs; inconclusive = weak or mixed curves, or effect the other way; inactive = no such curve, though single readings can be large or run the other way.
assay: qHTS assay for small molecule activators of the heat shock response signaling pathway - cell viability counter screen (AID 743209); conditions: HSE-bla HeLa viability, CellTiter-Glo luminescence, 5 h; series mostly up to 62.6 µM; activity change, negative = cytotoxicity: at the top concentration; also: nearly all actives have a fitted effect of over 50% in size
Source text: U.S. Tox21 Program National Center for Advancing Translational Sciences [NCATS] NIH Chemical Genomics Center [NCGC] U.S. Environmental Protection Agency [EPA] National Institutes of Environmental Health Sciences [NIEHS] National Toxicology Program [NTP] U.S. Food and Drug Administration [FDA] Tox21 Assay Overview: Various chemicals, environmental and physiological stress conditions may lead to the activation of heat shock response/ unfolded protein response (HSR/UPR). There are three heat shock transcription factors (HSFs) (HSF-1, -2, and -4) mediating transcriptional regulation of the human HSR. To identify the compounds that activate HSR signaling, HSE-bla HeLa cell line (Invitrogen, Carlsbad, CA, USA) containing a beta-lactamase reporter gene under the control of the heat shock response elements was used to screen Tox21 10K compound library. The cytotoxicity of the Tox21 compound library against the HSE-bla HeLa cell line was tested in parallel by measuring the cell viability using CellTiter-Glo assay (Promega, Madison, WI) in the same wells.
Tox21 Assay Protocol Summary: The CellSensor HSE-bla HeLa cells (Invitrogen, Carlsbad, CA, USA) were dispensed at 1500 cells/6uL/well into 1536-well black wall/clear bottom plates using a Multidrop combi (Thermo Fisher Scientific, Waltham, MA) dispenser. After the assay plates were incubated at 37 C and 5% CO2 overnight, 23 nL of compounds dissolved in DMSO, positive controls or DMSO only was transferred to the assay plate by a Pintool station (Kalypsys, San Diego, CA). The plates were incubated at 37 C for 5 h. After 1 uL of LiveBLAzerTM B/G FRET substrate was added using a Flying Reagent Dispenser (FRD, Beckman Coulter, Indianapolis, IN, USA), the plates were incubated at room temperature for 2.5 h, and fluorescence intensity was measured by an Envision plate reader (PerkinElmer, Shelton, CT). For cell viability readout that measures cytotoxicity, 3 ul/well of CellTiter-Glo reagent was added into the assay plates using a FRD. After 30 min incubation at room temperature, the luminescence intensity in the plates was measured using a ViewLux (PerkinElmer) plate reader.
% is scaled to controls: 0 for no effect and ±100 for the full control effect; potency is read from the fitted curve at half-maximal effect.

For CC(=O)[C@H]1CC[C@H]2[C@@H]3CC[C@H]4C[C@H](O)CC[C@]4(C)[C@H]3C(=O)C[C@]12C, which “activity change, negative = cytotoxicity” value is on record?
Its value is -0.446% (inactive).

Which “activity change, negative = cytotoxicity” value does the source give for Clc1cccc(N2CCNCC2)c1 here?
Its value is 6.96% (inactive).

With C#C[C@]1(O)C=C[C@H]2[C@@H]3CCC4=CC(=O)CC[C@@H]4[C@H]3CC[C@@]21CC as the molecule, how does the “activity change, negative = cytotoxicity” value read?
The value was -2.29% (inactive).

With CCOC(=O)N(C)C(=O)CSP(=S)(OCC)OCC as the molecule, how does the “activity change, negative = cytotoxicity” value read?
The value was -2.51% (inactive).

With CC1=C(C(=O)Nc2ccccc2)S(=O)(=O)CCO1 as the molecule, how does the “activity change, negative = cytotoxicity” value read?
Its value is -20.8% (inactive).

Which “activity change, negative = cytotoxicity” value does the source give for CCC(=O)C(CCN(C)C)(c1ccccc1)c1ccccc1 here?
Its value is -6.12% (inactive).

For CC(CC(C#N)(c1ccccc1)c1ccccc1)N(C)C (stereo not given), which “activity change, negative = cytotoxicity” value is on record?
The value was 2.3% [at 81.1 µM] (inactive).

Which “activity change, negative = cytotoxicity” value does the source give for Nc1c(Br)cc([N+](=O)[O-])cc1[N+](=O)[O-] here?
The value was 2.63% [at 81.1 µM] (inactive).

Which “activity change, negative = cytotoxicity” value does the source give for CC1=NNC(=O)N(/N=C/c2cccnc2)C1 here?
The value was -0.0004% (inactive).

With O=C(Oc1ccc(Br)cc1)N1CCN2CCC1CC2 as the molecule, how does the “activity change, negative = cytotoxicity” value read?
Its value is 5.17% (inactive).

With O=P(O)(Oc1ccccc1)Oc1ccccc1 as the molecule, how does the “activity change, negative = cytotoxicity” value read?
Its value is 0.938% (inactive).

Which “activity change, negative = cytotoxicity” value does the source give for ClC(Br)Br here?
The value was -3.54% (inactive).

For CCNc1nc(NC(C)C)nc(OC)n1, which “activity change, negative = cytotoxicity” value is on record?
The value was 0.856% (inactive).

With O=C(O)c1ccc2[nH]cc(CCCCN3CC=C(c4ccccc4)CC3)c2c1 as the molecule, how does the “activity change, negative = cytotoxicity” value read?
Its value is 2.87% (inactive).

With CCOP(=O)(N=C1SCCS1)OCC as the molecule, how does the “activity change, negative = cytotoxicity” value read?
The value was -6.31% (inactive).

With N#CCBr as the molecule, how does the “activity change, negative = cytotoxicity” value read?
The value was -0.838% [at 81.1 µM] (inactive).

With CCC1(c2ccccc2)C(=O)N=C(O)NC1=O (stereo not given) as the molecule, how does the “activity change, negative = cytotoxicity” value read?
The value was -3.31% (inactive).

Which Potency does the source give for COc1cccc2c1cc([N+](=O)[O-])c1c(C(=O)O)cc3c(c12)OCO3 here?
The Potency was 3.89 µM (active).

Which “activity change, negative = cytotoxicity” value does the source give for CS(=O)(=O)c1cc(C(F)(F)F)ccc1C(=O)c1cnoc1C1CC1 here?
Its value is 5.58% (inactive).

Which “activity change, negative = cytotoxicity” value does the source give for Fc1cc(Br)ccc1CBr here?
The value was -2.24% (inactive).

With COC(=O)c1c(C(F)F)nc(C(F)(F)F)c(C2=NCCS2)c1CC(C)C as the molecule, how does the “activity change, negative = cytotoxicity” value read?
The value was 6.58% (inactive).

For O=c1oc2ccccc2c(O)c1C1CCCc2ccccc21 (stereo not given), which “activity change, negative = cytotoxicity” value is on record?
The value was -11.8% (inactive).

For O=C(Nc1ccccc1)c1ccccc1I, which “activity change, negative = cytotoxicity” value is on record?
The value was 7.42% (inactive).

Which “activity change, negative = cytotoxicity” value does the source give for CCCCOC(=O)[C@@H](C)Oc1ccc(Oc2ccc(C#N)cc2F)cc1 here?
The value was 1.06% (inactive).

With CCC(C)n1c(=O)[nH]c(C)c(Br)c1=O (stereo not given) as the molecule, how does the “activity change, negative = cytotoxicity” value read?
Its value is -0.0046% (inactive).

With [Cl][Sn]([Cl])([Cl])[Cl] as the molecule, how does the “activity change, negative = cytotoxicity” value read?
The value was -4.62% [at 81.1 µM] (inactive).

Which “activity change, negative = cytotoxicity” value does the source give for O=C1c2ccccc2C(=O)c2ccccc21 here?
The value was 3.1% [at 29.1 µM] (inactive).

With COC(=O)C(C)Oc1ccc(Oc2ccc(Cl)cc2Cl)cc1 (stereo not given) as the molecule, how does the “activity change, negative = cytotoxicity” value read?
Its value is -2.06% (inactive).

Which “activity change, negative = cytotoxicity” value does the source give for COc1cc2c(cc1OC)[C@@]13CCN4CC5=CCO[C@H]6CC(=O)N2[C@H]1[C@H]6[C@H]5C[C@H]43 here?
The value was -2.62% (inactive).

Which “activity change, negative = cytotoxicity” value does the source give for CCN(CC)CCOC(=O)C(C)(c1ccccc1)c1ccccc1 here?
The value was -3.51% (inactive).

With Nc1cc(Cl)ccc1O as the molecule, how does the “activity change, negative = cytotoxicity” value read?
Its value is -10.7% (inactive).

Which “activity change, negative = cytotoxicity” value does the source give for Nc1n[nH]c(N)n1 here?
Its value is -2.8% [at 81.1 µM] (inactive).

With CC(C)CC#N as the molecule, how does the “activity change, negative = cytotoxicity” value read?
The value was -18.8% [at 81.1 µM] (inactive).

For CCOC(=O)NC(=S)Nc1ccccc1NC(=S)NC(=O)OCC, which “activity change, negative = cytotoxicity” value is on record?
The value was -5.13% (inactive).

With ClCC(Cl)(Cl)Cl as the molecule, how does the “activity change, negative = cytotoxicity” value read?
The value was 3.62% [at 81.1 µM] (inactive).

Which “activity change, negative = cytotoxicity” value does the source give for O=C1OC(c2ccc(O)c(S(=O)(=O)O)c2)(c2ccc(O)c(S(=O)(=O)O)c2)c2c(Br)c(Br)c(Br)c(Br)c21 here?
The value was -3.1% (inactive).

For CCN(CC)c1nc(C)cc(OP(=S)(OC)OC)n1, which “activity change, negative = cytotoxicity” value is on record?
Its value is 1.65% (inactive).

For O=CNC(N1CCN(C(NC=O)C(Cl)(Cl)Cl)CC1)C(Cl)(Cl)Cl (stereo not given), which “activity change, negative = cytotoxicity” value is on record?
Its value is 0.0278% (inactive).

For CCOC(=O)/C=C(C)/C=C/C[C@@H](C)CCCC(C)C, which Potency is on record?
Its Potency is 38.9 µM (active).

With C(CCOCC1CO1)COCC1CO1 (stereo not given) as the molecule, how does the “activity change, negative = cytotoxicity” value read?
The value was -2.93% (inactive).

— PubChem BioAssay (Tox21)
